The values below come from PubChem BioAssay (EPA / NIEHS).

Results filed as inconclusive are left out. Calls of active or inactive are those of the source. How the source made its calls, unless noted: active means hit-call score of the fitted dose curve at least 0.9, where 1 is the maximum; inconclusive means response in the unintended direction; inactive means score below 0.9.

Assay [1] in a line: CEETOX_H295R_MTT_cell_viability: Viability Assessment in the CeeTox HT-H295R MTT Assay (AID 2283718; active means hit-call score of the fitted dose curve at least 0.9, where 1 is the maximum; inactive means score below 0.9;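 on AC50: curve fitted both ways so AC50 may mark viability loss or gain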). The gist of the method: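 H295R cells prestimulated 48 h with 10 uM forskolin, then exposed 48 h to test chemical (0.1% DMSO final). Viability by MTT (0.5 mg/ml, 4 h, 37 C), absorbance 570/650 nm; percent change versus DMSO, bidirectional fit.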
A short description of assay [2]: Tanguay_ZF_120hpf_ActivityScore_legacy: (Legacy) Oregon State University Tanguay Lab 120 Hour Post-fertilization zebrafish Assay Score for Activity (AID 2283742).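 On AC50: dechorionated Tropical 5D wild-type zebrafish embryos held singly per well; static exposure from 6 hpf until 120 hpf at 28 °C.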 In short, it runs like this:
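In this whole-embryo screen, dechorionated zebrafish were exposed from 6 hpf until 120 hpf at 28C under a 0.64% DMSO vehicle. Developmental malformations and death were recorded by brightfield microscopy as binary endpoints.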

Assay [3] deals with Luciferin 4-monooxygenase (Photinus pyralis) (UniProt P08659). The assay is described as follows: CCTE_Simmons_QuantiLum_inhib_2: CCTE's Firefly Luciferase Inhibition Assay, Simmons Lab (AID 2283767).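 On AC50: potency for inhibitors that lower luciferase luminescence relative to DMSO.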 In short, it runs like this:
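Eight test concentrations, 5 nM up to 87.5 uM final, preincubated 30min at 37C in the dark with purified luciferase (0.5% DMSO final). Detection reagent (150uM D-luciferin, 147uM dATP, 75uM CoA, pH 7.8) injected per well before kinetic luminescence read; three replicates.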

Assay [4] can be described thus: ACEA_AR_agonist_AUC_viability: ACEA Biosciences xCELLigence Real-Time Cell Analysis on Androgen Receptor Agonism for Viability (AID 2283775).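 On AC50: viability read 80 hours after compound addition.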 In short, it runs like this:
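22Rv1 cells; impedance growth kinetics; 8-pt 1:4 dilutions from 100 uM top final, ≤0.5% DMSO; n = 2; 80 h read; AUC viability, loss-of-signal vs DMSO.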

Assay [5] in a line: ACEA_AR_antagonist_AUC_viability: ACEA Biosciences xCELLigence Real-Time Cell Analysis on Androgen Receptor Antagonism for Viability (AID 2283776).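 Further: 22Rv1 human prostate cancer cells growing on impedance electrode plates; area under impedance growth curve at 80 h after dosing as viability; hits lower the growth signal relative to DMSO meaning cytotoxicity.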 The gist of the method: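 Viability endpoint from label-free cell-index monitoring: 22Rv1 cultures treated with an eight-point 1:4 dilution series starting at 100 uM final, AUC at 80 h fitted against DMSO.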
Assay [6] can be described thus: ArunA_CellTiter_hNC: Viability Assessment in the ArunA Biomedical's Oris Neural Crest (hNC) Cell Migration Assay (AID 2283752). The gist of the method:
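After a 72 h chemical exposure, viability of hNC cells is read with CellTiter Aqueous One and fitted as signal loss relative to DMSO. Cells were seeded at 60,000/well on Matrigel and cultured 16 h at 37 C beforehand.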

The nature of assay [7]: ArunA_Migration_hNP: ArunA Biomedical's Oris Neuroprogenitor (hNP) Cell Migration Assay (AID 2283754). In short, it runs like this: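 Readout is calcein-AM fluorescence (ex494/em517) of cells migrating into the detection zone, relative to DMSO. hNP1 cells (H9-derived) grown on Matrigel behind stoppers 16 h, then stoppers pulled and chemical applied 72 h; cytochalasin D as control.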

Assay [8] is described as follows: ArunA_Migration_hNC: ArunA Biomedical's Oris Neural Crest (hNC) Cell Migration Assay (AID 2283755). The gist of the method:
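Calcein-AM fluorescence (ex494 nm/em 517 nm) in the stopper-defined detection zone quantifies migration of hNC cells after 72 h chemical exposure; 60,000 cells/well plated on Matrigel with LIF and bFGF, 16 h pre-incubation. DMSO baseline.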

Assay [9] is described as follows: ArunA_NOG_NucleusCount: ArunA Biomedical's Neurite Outgrowth (NOG) Assay for Nucleus Count (AID 2283756). The gist of the method: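 Viable neuron count, from Hoechst nuclei passing size and intensity gates, imaged at 20x on differentiated H9-derived human neurons. Exposure lasted 48 h from seeding; activity was scored relative to DMSO.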
Assay [10] is described as follows: ArunA_NOG_NeuriteLength: ArunA Biomedical's Neurite Outgrowth (NOG) Assay for Neurite Length (AID 2283757). In short, it runs like this:
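Total neurite length per neuron, from traced βIII-tubulin-labelled processes longer than 10 um on viable Hoechst-gated cells, was scored as decrease from DMSO. Cells were hESC (H9)-derived neurons given 48 h chemical exposure immediately after seeding.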

The nature of assay [11]: ArunA_NOG_NeuritesPerNeuron: ArunA Biomedical's Neurite Outgrowth (NOG) Assay for Neurites Per Neuron (AID 2283758). In short, it runs like this: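 Differentiated human H9-derived neurons exposed to chemicals for 48 h from seeding, then stained with Hoechst and βIII-tubulin/DyLight 488. Automated imaging counted neurites (processes >10 um) per valid neuron; loss of signal versus DMSO scored.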

In assay [12] the test system is Thyroperoxidase (TPO), gene 445522. The experiment in a line: CCTE_Simmons_GUA_TPO: CCTE's Guaiacol Assay for Thyroperoxidase (TPO) Inhibition, Simmons Lab (AID 2283750). In short, it runs like this:
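Porcine thyroid microsomes (25 ug) in 200mM potassium phosphate, preincubated 30 s at 37C with compound (8 concentrations, 5 nM–87.5 uM) and 35mM guaiacol; 1mM H2O2 starts reaction. Absorbance change at 450nm over first 80 s; loss of signal versus DMSO, three replicates.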

Chain of Luciferin 4-monooxygenase (Photinus pyralis) (P08659 whole entry, looked up): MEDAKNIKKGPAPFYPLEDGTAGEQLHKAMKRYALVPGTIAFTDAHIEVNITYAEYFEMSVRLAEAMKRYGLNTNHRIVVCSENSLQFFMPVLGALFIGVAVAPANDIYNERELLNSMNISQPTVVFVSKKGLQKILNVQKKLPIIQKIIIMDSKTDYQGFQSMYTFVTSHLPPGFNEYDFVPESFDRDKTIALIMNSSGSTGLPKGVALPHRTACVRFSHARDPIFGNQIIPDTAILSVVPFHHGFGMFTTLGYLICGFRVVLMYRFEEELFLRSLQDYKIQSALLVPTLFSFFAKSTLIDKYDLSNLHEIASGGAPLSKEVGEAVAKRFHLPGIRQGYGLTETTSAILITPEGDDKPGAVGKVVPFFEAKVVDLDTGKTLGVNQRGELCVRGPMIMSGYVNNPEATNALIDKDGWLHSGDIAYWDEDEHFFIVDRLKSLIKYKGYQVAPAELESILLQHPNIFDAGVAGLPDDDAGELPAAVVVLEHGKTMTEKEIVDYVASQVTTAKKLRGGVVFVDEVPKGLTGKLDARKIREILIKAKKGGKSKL

Turning to `CC#C[C@]1(O)CC[C@H]2[C@@H]3CCC4=CC(=O)CCC4=C3[C@@H](c3ccc(N(C)C)cc3)C[C@@]21C`, the half-maximal activity concentration (AC50) in assay [1] is 13.4 µM (active); in assay [2] it was 27.9 µM (active); in assay [4] it was 28.1 µM (active); in assay [5], 25.2 µM (active). The result in assay [3] was inactive.

For `CC(C)(C)c1ccc(O)c(C(C)(C)C)c1`, the AC50 in assay [2] was 0.00448 µM (active); in assay [4] it was 17.4 µM (active); in assay [5] it was 21 µM (active). The molecule was classed as inactive in assay [3].

For `CCCCCCCCCCCCc1ccccc1S(=O)(=O)O`, the outcome in assay [2], in assay [6], in assay [7], in assay [8], in assay [9] and in [3] was inactive. Further, the molecule was called inactive in assay [4] and in [5].

For the molecule `c1ccc2cc3c(ccc4ccccc43)cc2c1`, the call in [1] and in assay [2] was inactive. In addition, the AC50 in [3] is 17.3 µM (active).

Consider `CCCOC(=O)c1ccc(O)cc1`, for which the result in [1], in [4] and in [5] was inactive. In [2], the AC50 was 43.3 µM (active).

Consider `O=[N+]([O-])c1ccc(O)cc1`, for which the outcome in assay [1], in assay [2], in assay [4] and in [5] was inactive.

With `O=C(O)Cc1cc(I)c(Oc2cc(I)c(O)c(I)c2)c(I)c1`, the half-maximal activity concentration (AC50) in [2] was 3.08 µM (active); in [4], 51.7 µM (active); in assay [5], 46.6 µM (active). For the same molecule, the molecule was called inactive in [6], in assay [8], in [9], in [10] and in assay [11].

Turning to `CC(C)(C)c1cc(C(C)(C)C)c(O)c(C(C)(C)C)c1`, the outcome in [2] and in assay [3] was inactive.

`O=C(O)c1ccccc1C(c1ccc(O)cc1)c1ccc(O)cc1`: the molecule was called inactive in assay [1], in [2], in [4] and in assay [5]. Besides, the concentration at half-maximal activity (AC50) was 118 µM (active) in assay [12] and 15.3 µM (active) in assay [3].

As for `CN1CCN(c2ccccc2/C=C2\SCCN(c3ccc(Cl)c(Cl)c3)C2=O)CC1`, the result in [2] and in assay [3] was inactive. For the same molecule, the figures for the AC50 in assay [4] and in [5] were 66.3 µM (active) and 66.9 µM (active), respectively.

Consider `Cc1cc(CCN2CCN(c3nsc4ccccc34)CC2)cc2c1NC(=O)CC2(C)C`, for which the concentration at half-maximal activity (AC50) in [1] is 11.1 µM (active); in [2] it was 3.78 µM (active); in [4], 9.03 µM (active); in assay [5] it was 21.4 µM (active).

As for `Oc1cccc(O)c1`, the figures for the AC50 in assay [1] and in assay [3] were 1.35 µM (active) and 16.1 µM (active), respectively. In addition, the molecule was called inactive in assay [2] and in assay [5].

For the molecule `CCCCCCCCCCCCN1CCCC1=O`, the concentration at half-maximal activity (AC50) in [2] was 45.8 µM (active); in assay [3], 31.1 µM (active); in [4], 50 µM (active); in assay [5], 75.5 µM (active).

For orientation: AC50 means the concentration giving half of the maximal activity seen.
